Measurements published in PubChem BioAssay (Tox21).
Results filed as inconclusive are left out. Activity calls are given as the source filed them. Unless noted, calls follow the shape of the dose curve; as a rule, active = well fitted curve in the direction sought with a large enough effect in the repeat runs; inconclusive = weak or mixed curves; inactive = no such curve, though single readings can be large; an effect the other way counts as inactive or inconclusive.

How the values were obtained:
[1] = target: Luciferin 4-monooxygenase (Photinus pyralis) (UniProt P08659); test: qHTS assay to identify small molecule inhibitors of firefly luciferase (AID 1224835); also: nearly all actives have a fitted effect of over 25% in size
Method in brief: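 Biochemical qHTS: compounds run as interplate titrations against purified firefly enzyme, with D-luciferin and ATP each at its KM concentration. Light output recorded by CCD imaging.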

[2] = qHTS assay to identify small molecule agonists of the constitutive androstane receptor (CAR) signaling pathway - cell viability counter screen (AID 1224836); also: nearly all actives have a fitted effect of over 45% in size
Method in brief: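 Multiplexed viability check: HepG2-CYP2B6-hCAR cells, 15-point compound dosing, 0.75 uM PK11195 final, 23 h at 37 C, CellTiter-Fluor fluorescence.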

[3] = qHTS assay to identify small molecule antagonists of the constitutive androstane receptor (CAR) signaling pathway - cell viability counter screen (AID 1224837); also: nearly all actives have a fitted effect of over 45% in size
Method in brief: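 Multiplexed cytotoxicity read-out for the CAR antagonist screen: double-stable HepG2-CYP2B6-hCAR cells co-treated with 50 nM CITCO (final) and compound over 15 concentrations, incubated 23 hr, then assessed by CellTiter-Fluor fluorescence.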

[4] = qHTS assay to identify small molecule antagonists of the estrogen related receptor signaling pathway with the pleiotropic PPARgamma coactivator (PGC) from Tox21 10K library - cell viability counter screen (AID 1224840; active = well fitted cell-killing curve with a large enough effect in the repeat runs, not every such curve was filed as active; also: nearly all actives have a fitted effect of over 40% in size; also: potency is read from the fitted curve at half-maximal effect)
Method in brief: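 Step one, plate 2,000 PGC/ERR cells per well; step two, incubate 6 h at 37 C/5% CO2; step three, pin-transfer compounds; step four, incubate 17.5 h; step five, add CellTiter-Fluor and read fluorescence after 30 min.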

[5] = qHTS assay to identify small molecule antagonists of the estrogen related receptor signaling pathway with the pleiotropic PPARgamma coactivator (PGC) from Tox21 10K library (AID 1224841; call rule not given here; also: actives are mostly falling curves and most rising ones were filed inactive; nearly all actives have a fitted effect of over 50% in size)
Method in brief: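 Antagonism in this quantitative HTS is taken from loss of luciferase signal in PGC/ERR cells. Cells (2,000/well) are treated with compounds in DMSO after a 6 h settling period and read by One-Glo luminescence after 18 h.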

[6] = qHTS assay to identify small molecule agonists of the estrogen related receptor signaling pathway with the pleiotropic PPARgamma coactivator (PGC) from Tox21 10K library (AID 1224842); also: nearly all actives have a fitted effect of over 15% in size
Method in brief: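 PGC/ERR reporter cell line, 2,000 cells per well, incubated 6 h at 37 C before 23 nL compound in DMSO was added. After 18 h at 37 C, One-Glo luminescence read following 30 min at room temperature.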

[7] = qHTS assay to identify small molecule agonists of the hypoxia (HIF-1) signaling pathway - cell viability counter screen (AID 1224844; calls by dose curve; also: nearly all actives have a fitted effect of over 50% in size; also: potency is read from the fitted curve at half-maximal effect)
Method in brief: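 Tox21 10K compounds were added to HRE-bla ME-180 cells (0.5% dialyzed FBS) and incubated 17 hrs at 37C; ATP-based CellTiter-Glo luminescence then reported cell viability in the same wells.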

[8] = qHTS assay to identify small molecule agonists of H2AX (AID 1224845; active = well fitted activation curve with a large enough effect in the signal ratio in the repeat runs, not every such curve was filed as active; the % refers to the signal ratio; also: potency is read from the fitted curve at half-maximal effect)
Method in brief: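 Wild-type CHO-K1 cells, plated overnight, exposed 3hr at 37C to 15 concentrations (0.76% DMSO final). Lysed, then HTRF anti-pH2AX (S139) cryptate and anti-H2AX-d2 antibodies, 24 hr room temperature; 665/620 nm emission read.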

[9] = qHTS assay to identify small molecule agonists of the hypoxia (HIF-1) signaling pathway (AID 1224846; active = well fitted activation curve with a large enough effect in the signal ratio in the repeat runs, not every such curve was filed as active; the % refers to the signal ratio)
Method in brief: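 Steps: seed ME-180 HRE-bla cells (2,000/well, 0.5% dialyzed FBS); incubate 5 hrs at 37C; pin-transfer compounds or DMSO; incubate 17 hrs; add LiveBLAzer B/G substrate CCF4-AM; measure reporter activation by FRET.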

[10] = qHTS assay to identify small molecule agonists of H2AX - cell viability counter screen (AID 1224847; calls by dose curve; also: top concentration of the series differs between compounds; nearly all actives have a fitted effect of over 30% in size)
Method in brief: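 After overnight plating of 1000 CHO-K1 cells per well, a 15-concentration compound series was applied for 3 hr at 37C. Luminescence from CellTiter-Glo, read following 30 min at room temperature, reflected cell viability.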

[11] = qHTS assay to identify small molecule antagonists of the estrogen related receptor (ERR) signaling pathway from Tox21 library (AID 1224848); also: nearly all actives have a fitted effect of over 50% in size; also: potency is read from the fitted curve at half-maximal effect
Method in brief: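 ERR reporter cell line (from NTP) seeded 2,000 cells/well, rested 6 h at 37 C/5% CO2, then pin-dosed with compounds in DMSO. After 18 h at 37 C, ONE-Glo added; luminescence read after 30 min at room temperature.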

[12] = qHTS assay to identify small molecule agonists of the estrogen related receptor (ERR) signaling pathway from Tox21 library (AID 1224849; calls by dose curve; also: nearly all actives have a fitted effect of over 15% in size); settings: ERR reporter cell line, ONE-Glo luciferase, 18 h; at 92.4 µM (top of the series) unless noted
Method in brief: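 Agonist signal is luciferase luminescence from an ERR reporter cell line treated 18 h at 37 C with DMSO-dissolved compounds, read 30 min after ONE-Glo addition at room temperature.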

[13] = qHTS RealTime-Glo MT Cell Viability Assay in HepG2 cells - 24 hour (AID 1224867); also: nearly all actives have a fitted effect of over 50% in size
Method in brief: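 Luminescence read-out: viable HepG2 cells reduce a prosubstrate to a NanoLuc substrate, giving a signal proportional to live cell number. Reads taken at 0, 8, 16, 24, 32 and 40 h of compound exposure at 37 C.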

[14] = qHTS RealTime-Glo MT Cell Viability Assay in HEK293 cells - 32 hour (AID 1224868); also: nearly all actives have a fitted effect of over 50% in size; also: potency is read from the fitted curve at half-maximal effect
Method in brief: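 Nonlytic real-time viability readout: viable cells convert prosubstrate to NanoLuc substrate, giving luminescence proportional to live cell number. HEK293, 600 cells/well, compound added after 5 h, continuous culture at 37 C.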

[15] = qHTS RealTime-Glo MT Cell Viability Assay in HepG2 cells - 40 hour (AID 1224870); also: nearly all actives have a fitted effect of over 50% in size
Method in brief: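 HepG2 cells (600/well) mixed with RealTime-Glo MT reagent, settled 5 h at 37 C/5% CO2 before compound addition. Nonlytic NanoLuc luminescence from viable-cell prosubstrate reduction read repeatedly during 40 h treatment at 37 C.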

[16] = A CellTox Green Cytotoxicity Assay to monitor cytotoxicity in HEK293 cells - 40 hour (AID 1224871); also: nearly all actives have a fitted effect of over 45% in size
Method in brief: (§1)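 Cytotoxicity was tracked continuously in HEK293 cells by a DNA-binding dye excluded from viable cells. Compounds were transferred in DMSO 5 h after seeding; fluorescence was recorded at intervals up to 40 h.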

[17] = target: Nuclear receptor subfamily 1 group I member 3 (Homo sapiens) (UniProt Q14994); test: qHTS assay to identify small molecule agonists of the constitutive androstane receptor (CAR) signaling pathway (AID 1224839);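 also: HepG2 cells stably carrying human CAR and a CYP2B6 luciferase reporter; nearly all actives have a fitted effect of over 15% in size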
Method in brief: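 Using human hepatoma HepG2 cells engineered with hCAR and a CYP2B6-2.2kb reporter, 15-concentration compound series were incubated 24 h alongside PK11195 at 0.75 uM final, with luminescence quantified afterwards.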

[18] = target: Thyrotropin receptor (Homo sapiens) (UniProt P16473); test: qHTS assay to identify small molecule agonists of the thyroid stimulating hormone receptor (TSHR) signaling pathway (AID 1224843; calls by dose curve; also: nearly all actives have a fitted effect of over 45% in size)
Method in brief: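 TSHR-HEK293 cells in agonist mode, 30 min room-temperature step, then cAMP measured by competitive HTRF (cAMP-d2 with anti-cAMP cryptate) after 1 h at room temperature. Tested at 15 concentrations in triplicate.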

[19] = A CellTox Green Cytotoxicity Assay to monitor cytotoxicity in HEK293 cells - 0 hour (AID 1224869); also: nearly all actives have a fitted effect of over 50% in size
Method in brief: as §1

[20] = target: Nuclear receptor subfamily 1 group I member 3 (Homo sapiens) (UniProt Q14994); test: qHTS assay to identify small molecule antagonists of the constitutive androstane receptor (CAR) signaling pathway (AID 1224838); also: nearly all actives have a fitted effect of over 40% in size; also: potency is read from the fitted curve at half-maximal effect
Method in brief: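 Compounds were titrated across 15 concentrations onto HepG2 cells double-stably expressing hCAR and a CYP2B6-2.2kb reporter, together with 50 nM CITCO (final). After 24 h at 37 C, luciferase activity was measured by luminescence.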
% is scaled to controls: 0 for no effect and ±100 for the full control effect.

Sequence of Nuclear receptor subfamily 1 group I member 3 (Homo sapiens) (Q14994 whole entry, looked up): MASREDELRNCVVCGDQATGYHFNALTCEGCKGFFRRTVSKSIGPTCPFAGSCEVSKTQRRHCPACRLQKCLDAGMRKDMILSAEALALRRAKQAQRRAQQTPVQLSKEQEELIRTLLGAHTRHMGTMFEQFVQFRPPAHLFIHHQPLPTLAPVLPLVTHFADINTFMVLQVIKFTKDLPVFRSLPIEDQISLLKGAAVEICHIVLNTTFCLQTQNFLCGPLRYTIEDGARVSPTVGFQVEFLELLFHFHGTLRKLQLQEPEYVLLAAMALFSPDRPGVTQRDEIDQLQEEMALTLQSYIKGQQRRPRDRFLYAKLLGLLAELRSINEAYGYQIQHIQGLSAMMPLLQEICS
Sequence of Thyrotropin receptor (Homo sapiens) (P16473 whole entry, looked up): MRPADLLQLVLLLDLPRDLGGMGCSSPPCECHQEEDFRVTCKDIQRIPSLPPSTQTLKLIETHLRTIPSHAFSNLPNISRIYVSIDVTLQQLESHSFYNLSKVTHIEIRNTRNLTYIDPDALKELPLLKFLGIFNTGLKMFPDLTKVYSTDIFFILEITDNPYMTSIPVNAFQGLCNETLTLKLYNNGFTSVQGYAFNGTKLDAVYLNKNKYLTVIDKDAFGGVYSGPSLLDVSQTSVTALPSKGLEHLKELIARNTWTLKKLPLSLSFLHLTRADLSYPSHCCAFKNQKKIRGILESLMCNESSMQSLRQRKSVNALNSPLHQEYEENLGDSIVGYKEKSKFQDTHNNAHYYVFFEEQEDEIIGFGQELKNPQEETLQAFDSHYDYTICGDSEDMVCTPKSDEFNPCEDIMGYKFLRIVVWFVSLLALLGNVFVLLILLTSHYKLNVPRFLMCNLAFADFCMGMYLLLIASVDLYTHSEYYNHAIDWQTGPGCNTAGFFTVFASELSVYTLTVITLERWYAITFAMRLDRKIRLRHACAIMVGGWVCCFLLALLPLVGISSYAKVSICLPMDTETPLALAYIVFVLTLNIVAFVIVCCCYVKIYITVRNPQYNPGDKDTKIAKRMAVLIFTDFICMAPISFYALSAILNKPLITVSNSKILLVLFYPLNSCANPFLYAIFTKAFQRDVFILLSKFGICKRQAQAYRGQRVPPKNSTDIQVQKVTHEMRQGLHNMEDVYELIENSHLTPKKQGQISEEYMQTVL
Sequence of Luciferin 4-monooxygenase (Photinus pyralis) (P08659 whole entry, looked up): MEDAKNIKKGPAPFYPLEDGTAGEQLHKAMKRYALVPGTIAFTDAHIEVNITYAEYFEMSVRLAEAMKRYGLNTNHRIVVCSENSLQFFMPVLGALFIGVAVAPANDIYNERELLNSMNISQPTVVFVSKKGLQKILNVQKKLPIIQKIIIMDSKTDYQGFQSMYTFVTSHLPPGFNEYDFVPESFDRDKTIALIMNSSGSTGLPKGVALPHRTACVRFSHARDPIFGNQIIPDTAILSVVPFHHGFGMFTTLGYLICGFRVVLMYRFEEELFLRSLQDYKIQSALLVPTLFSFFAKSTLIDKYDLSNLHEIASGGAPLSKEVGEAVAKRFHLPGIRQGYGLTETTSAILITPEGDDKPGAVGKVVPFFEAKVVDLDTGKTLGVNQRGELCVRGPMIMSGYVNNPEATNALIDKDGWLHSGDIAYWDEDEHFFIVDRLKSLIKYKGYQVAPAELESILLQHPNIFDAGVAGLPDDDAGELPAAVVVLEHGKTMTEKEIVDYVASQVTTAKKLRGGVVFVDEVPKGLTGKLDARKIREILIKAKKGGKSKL

Cc1cnc2c(C(=O)O)c(Cl)ccc2c1
inactive: Potency [1] | Potency [2] | Potency [3] | Potency [4] | Potency [5] | Potency [6] | Potency [7] | Potency [8] | Potency [9] | Potency [10] | Potency [11] | activity change, positive = activation [12] -0.863% | Potency [13] | Potency [14] | Potency [15] | Potency [16]

CC(=O)C(Cl)C(=O)N(C)C (stereo not given)
inactive: Potency [1] | Potency [2] | Potency [3] | Potency [17] | Potency [4] | Potency [18] | Potency [9] | Potency [10] | Potency [13] | Potency [14] | Potency [19] | Potency [15]
active: Potency [7] 43.6 µM

Clc1cc(Cl)c(-c2cc(Cl)c(Cl)cc2Cl)cc1Cl
inactive: Potency [1] | Potency [2] | Potency [3] | Potency [20] | Potency [4] | Potency [7] | Potency [8] | Potency [9] | Potency [10] | Potency [13] | Potency [14] | Potency [19] | Potency [15] | Potency [16]

CCCCN(CCCC)C(=S)S
inactive: Potency [1] | Potency [2] | Potency [3] | Potency [4] | Potency [6] | Potency [7] | Potency [8] | Potency [9] | Potency [11] | activity change, positive = activation [12] -4.56% | Potency [13] | Potency [14] | Potency [19] | Potency [15] | Potency [16]

COP(=O)(OC)O/C(=C\Cl)c1cc(Cl)c(Cl)cc1Cl
inactive: Potency [1] | Potency [2] | Potency [3] | Potency [6] | Potency [7] | Potency [10] | activity change, positive = activation [12] -68.1% | Potency [19]
active: Potency [11] 21.7 µM

CN1CCc2cc3c(cc2C1O)OCO3 (stereo not given)
inactive: Potency [1] | Potency [20] | Potency [17] | Potency [5] | Potency [6] | Potency [7] | Potency [8] | Potency [10] | Potency [11] | Potency [13] | Potency [14] | Potency [19] | Potency [15] | Potency [16]

N#Cc1c2ccccc2cc2ccccc12
inactive: Potency [1] | Potency [17] | Potency [6] | Potency [18] | Potency [7] | Potency [8] | Potency [11] | Potency [13] | Potency [19] | Potency [15] | Potency [16]

CNN
inactive: Potency [1] | Potency [2] | Potency [3] | Potency [4] | Potency [7] | Potency [8] | Potency [9] | Potency [10] | Potency [13] | Potency [14] | Potency [19] | Potency [15] | Potency [16]

COC(=O)c1ccccc1S(=O)(=O)NC(=O)Nc1nc(C)nc(OC)n1
inactive: Potency [1] | Potency [2] | Potency [3] | Potency [4] | Potency [18] | Potency [7] | Potency [9] | Potency [10] | Potency [13] | Potency [14] | Potency [19] | Potency [15]

N#Cc1ccc(N(CC(N)=O)CC(F)(F)F)cc1C(F)(F)F
inactive: Potency [1] | Potency [2] | Potency [3] | Potency [4] | Potency [18] | Potency [7] | Potency [9] | Potency [10] | Potency [13] | Potency [14] | Potency [19] | Potency [15] | Potency [16]

CC[N+]1(CC)CCC(OC(=O)C(O)(c2ccccc2)c2ccccc2)C1 (stereo not given)
inactive: Potency [1] | Potency [3] | Potency [20] | Potency [17] | Potency [4] | Potency [18] | Potency [7] | Potency [9] | Potency [10] | Potency [13] | Potency [14] | Potency [19] | Potency [15] | Potency [16]

CCn1cc[n+](C)c1 (tested in a mixture with another compound)
inactive: Potency [1] | Potency [2] | Potency [3] | Potency [4] | Potency [7] | Potency [8] | Potency [9] | Potency [10] | Potency [13] | Potency [14] | Potency [19] | Potency [15] | Potency [16]

CC1=C2C[C@H]3[C@@H](CC=C4C[C@@H](O)CC[C@@]43C)[C@@H]2CC[C@]12O[C@@H]1C[C@H](C)CN[C@H]1[C@H]2C
active: Potency [4] 26.6 µM | Potency [14] 16.9 µM
inactive: Potency [1] | Potency [3] | Potency [20] | Potency [17] | Potency [18] | Potency [7] | Potency [8] | Potency [9] | Potency [13] | Potency [19] | Potency [15]

CSSC
active: Potency [20] 22 µM
inactive: Potency [1] | Potency [17] | Potency [4] | Potency [5] | Potency [6] | Potency [18] | Potency [7] | Potency [8] | Potency [9] | Potency [10] | Potency [11] | Potency [13] | Potency [19] | Potency [15] | Potency [16]

O.O.O.O=C([O-])[C@H]([O-])[C@@H]([O-])C(=O)[O-].O=C([O-])[C@H]([O-])[C@@H]([O-])C(=O)[O-].[K+].[K+].[Sb+3].[Sb+3]
inactive: Potency [1] | Potency [10] | Potency [19] | Potency [15]
active: Potency [4] 19.4 µM | Potency [8] 114 µM

CCCC[N+]1(C)CCCC1 (tested in a mixture with another compound)
inactive: Potency [1] | Potency [2] | Potency [3] | Potency [4] | Potency [7] | Potency [8] | Potency [9] | Potency [10] | Potency [13] | Potency [14] | Potency [19] | Potency [15] | Potency [16]

CN1CCc2cc(Cl)c(O)cc2[C@H]2c3ccccc3CC[C@@H]21
inactive: Potency [1] | Potency [20] | Potency [17] | Potency [4] | Potency [6] | Potency [18] | Potency [8] | Potency [9] | Potency [10] | Potency [11] | activity change, positive = activation [12] 0.522% [at 42.5 µM] | Potency [13] | Potency [19] | Potency [15] | Potency [16]
